This passage reports Potency, outcome and max response results from PubChem BioAssay (NCATS).

Values without a mark were called inactive. Inconclusive results are not listed. Activity calls are given as the source filed them. Calls come from the whole dose curve; as a rule, active = well fitted curve in the direction sought with a large enough effect; inconclusive = small, poorly fitted or top-dose-only effect, or another doubt; inactive = no such curve, though single readings can be large; an effect the other way counts as inactive or inconclusive.

The subject of test [1] is Zika virus NS2B-NS3 protease (linked construct). The test is described as follows: Primary screen NINDS Rhodamine qHTS for Zika virus inhibitors (AID 1347160). Note: nearly all actives have a fitted effect of over 55% in size. In a few lines: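 Rhodamine110-peptide cleavage (1.5 µM substrate) by 25 nM linked NS2B-NS3 enzyme at pH 8.0 (Tris, Tween 20), after 15 min RT preincubation with compounds; 15-min fluorescence change normalized to controls and Hill-fitted.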

In test [2] the target is Calcium and integrin-binding protein 1 (Homo sapiens) (UniProt Q99828). Briefly: Primary qHTS for Identification of Calcium Integrin Binding Protein 1 (CIB1) Competitor (AID 1508620).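 Note: GST tagged CIB1 binding a fluorescein labelled alphaIIb integrin peptide tracer; top concentration of the series differs between compounds; % is set by controls: 0 for no effect and ±100 for the full control effect.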 In a few lines: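 Fluorescence polarization competition: CIB1-GST (1 uM final) preincubated with compound 15 min at room temperature, then FITC-labeled alphaIIb peptide (100 nM final) added for another 15 min. Polarization read at Ex 480/Em 540.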
Sequence of Calcium and integrin-binding protein 1 (Homo sapiens) (Q99828 whole entry, looked up): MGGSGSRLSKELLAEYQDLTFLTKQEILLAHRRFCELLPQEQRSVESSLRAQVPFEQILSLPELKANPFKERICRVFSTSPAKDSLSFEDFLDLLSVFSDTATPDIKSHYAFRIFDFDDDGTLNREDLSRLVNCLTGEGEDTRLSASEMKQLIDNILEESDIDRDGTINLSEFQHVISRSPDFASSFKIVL
(Quantitative high-throughput screening tests each substance at several concentrations.)

Test [3] addresses Glutathione peroxidase 1 (Homo sapiens) (UniProt P07203). Briefly: Primary qHTS Assay for Inhibitors of Recombinant Selenoprotein Glutathione Peroxidase 1 (GPX1) (AID 1845191). Note: nearly all actives have a fitted effect of over 65% in size. The gist of the method: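 GPX1 10 nM, GR 100 nM, GSH 1 mM, NADPH 0.5 mM, CHP 0.5 mM (final). 30-min cpd preincubation, RT. Ex340/Em450 read t=0, t=15 min.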
Test [4] addresses Phospholipid hydroperoxide glutathione peroxidase GPX4 (Homo sapiens) (UniProt P36969). The test is described as follows: Primary qHTS Assay for Inhibitors of Recombinant Selenoprotein Glutathione Peroxidase 4 (GPX4) (AID 1845192). Note: nearly all actives have a fitted effect of over 65% in size. Note: potency is the fitted concentration of half-maximal effect. The gist of the method:
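qHTS, GR-coupled: GPX4 200 nM + cpd 30 min RT → GSH 1 mM, NADPH 0.5 mM, GR 100 nM → CHP 0.5 mM start; fluor 340/450 at t0 and t15 min; no-enzyme wells as control.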

Test [5] has as its target Luciferin 4-monooxygenase (Photinus pyralis) (UniProt P08659). Briefly: Primary firefly luciferase (FLuc) qHTS assay for identification of artifact compounds. (AID 1845220). Note: nearly all actives have a fitted effect of over 60% in size. The note with it: outcome: dose series up to 54.1 µM unless noted. The gist of the method:
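In this counter-screen for luciferase artifacts, test compounds met substrate (10 uM each luciferin and ATP) before 10 nM enzyme started the reaction. Light output was measured 5 min later.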

For test [6], the system named is Nanoluciferase (engineered Oplophorus gracilirostris luciferase). Briefly: Primary Nanoluciferase (NLuc) qHTS assay for identification of artifact compounds. (AID 1845222).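 Note: NLuc secreted into diluted conditioned medium of S16 cells.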 The gist of the method: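 Using secreted nanoluciferase in S16 culture medium (0.22 um filtered, 1:55 dilution), compounds were preincubated 15 min at RT. Signal was generated with Nano-Glo reagent (1:100) over 5 min.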

The nature of test [7]: Primary redox qHTS assay for identification of artifact compounds. (AID 1845223).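 Note: 0% = DMSO and 100% = reference compound.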 In a few lines: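 Redox-cycling detection via DTT (250 uM final) oxidation coupled to Amplex Red (25 uM)/HRP (250 mU/mL) in HBSS. 15 min preincubation plus 30 min after DTT, room temperature. Ex/Em 525/598 nm; 4-parameter Hill fit against DMSO and 10 uM DA3003.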
In a further test the test system is HaCat. Briefly: Cytotoxic Profiling of Annotated Libraries Using Quantitative High-Throughput Screening (AID 1296008). For max response: % is set by controls: 0 for no effect and ±100 for the full control effect. Note: nearly all actives have a fitted effect of over 60% in size. Note: potency is the fitted concentration of half-maximal effect. To be noted: Five cell lines viability, CellTiter-Glo ATP luminescence, 48-72 h; max response: hits give low values. The gist of the method:
(§1)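 Compounds were pin-transferred onto cells and incubated 48 or 72 hr at 37 degree Celsius, 95% humidity. CellTiter-Glo was added, plates sat 10 min at room temperature, then ATP-coupled luminescence was imaged as the viability read-out.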
For orientation: In ATP-based viability assays light output follows the ATP content of the culture.

The test system of another test is NIH3T3. Described as above. The note with it: Five cell lines viability, CellTiter-Glo ATP luminescence, 48-72 h; max response: hits give low values. In a few lines:
as §1

For the next test, the system named is C33A. Briefly: Primary qHTS to identify gynecologic anti-cancer compounds using libraries of approved drugs and bioactive compounds (AID 1345084). Note: nearly all actives have a fitted effect of over 55% in size. Note: potency is the fitted concentration of half-maximal effect. The note with it: Gynecologic cancer cell panel viability, ATPlite luminescence, 48 h; series mostly up to 57.5 µM. The gist of the method:
(§2)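 Measured: luminescence after ATPlite addition (15 min, RT). Exposure: 48 h, 37 C, 5% CO2.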

For the next test, the system named is CAOV3. Described as above. The note with it: Gynecologic cancer cell panel viability, ATPlite luminescence, 48 h; series mostly up to 57.5 µM. In a few lines: as §2
Another test concerns CASKI. The test is described as above. The note with it: Gynecologic cancer cell panel viability, ATPlite luminescence, 48 h; series mostly up to 57.5 µM. In a few lines: as §2
Another test deals with Es-2. The test is described as above. The note with it: Gynecologic cancer cell panel viability, ATPlite luminescence, 48 h; series mostly up to 57.5 µM. The gist of the method:
as §2

Another test deals with Hek293T. The description is as above. To be noted: Gynecologic cancer cell panel viability, ATPlite luminescence, 48 h, control line for the selectivity index; series mostly up to 57.5 µM. The gist of the method: as §2
The next test concerns JEG-3. Described as above. To be noted: Gynecologic cancer cell panel viability, ATPlite luminescence, 48 h; series mostly up to 57.5 µM. In a few lines: as §2
In another test the test system is OV90. Described as above. The note with it: Gynecologic cancer cell panel viability, ATPlite luminescence, 48 h; series mostly up to 57.5 µM. In a few lines: as §2
A further test relates to PA-1. Described as above. To be noted: Gynecologic cancer cell panel viability, ATPlite luminescence, 48 h; series mostly up to 57.5 µM. In a few lines: as §2
In a further test the test system is Tov-21-G. Described as above. To be noted: Gynecologic cancer cell panel viability, ATPlite luminescence, 48 h; series mostly up to 57.5 µM. The gist of the method: as §2
Another test relates to Tov112D. The test is described as above. The note with it: Gynecologic cancer cell panel viability, ATPlite luminescence, 48 h; series mostly up to 57.5 µM. In a few lines: as §2
Test [8] can be described thus: Primary fluorescence-based thiol-reactive (MSTI) qHTS assay for identification of artifact compounds. (AID 1845221).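 Note: thiol-reactive compounds lower the probe fluorescence signal; nearly all actives have a fitted effect of over 65% in size.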 In a few lines:
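Reactivity toward the thiol probe MSTI (4 uM) is scored by fluorescence at Ex/Em 525/598 nm after 1 h at room temperature. Acetyl-MSTI and MSTI define the activity scale.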

Sequence of Phospholipid hydroperoxide glutathione peroxidase GPX4 (Homo sapiens) (P36969 whole entry, looked up): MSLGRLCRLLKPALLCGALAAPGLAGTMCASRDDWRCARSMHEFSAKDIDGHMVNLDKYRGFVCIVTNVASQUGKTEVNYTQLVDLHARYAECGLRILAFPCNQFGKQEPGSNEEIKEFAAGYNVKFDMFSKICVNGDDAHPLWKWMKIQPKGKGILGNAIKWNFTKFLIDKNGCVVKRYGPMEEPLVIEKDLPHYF
Sequence of Glutathione peroxidase 1 (Homo sapiens) (P07203 whole entry, looked up): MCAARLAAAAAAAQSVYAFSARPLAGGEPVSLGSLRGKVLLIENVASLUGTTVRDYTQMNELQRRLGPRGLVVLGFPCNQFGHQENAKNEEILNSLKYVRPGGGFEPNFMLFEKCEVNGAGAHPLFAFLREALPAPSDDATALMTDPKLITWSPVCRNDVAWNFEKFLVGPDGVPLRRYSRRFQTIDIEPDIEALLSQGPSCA

Consider `COc1ccc2[nH]c(-c3ccccc3)c(CCN(C)C)c2c1`, for which the Potency result (in [1]; in test [2]; in test [3]; in [6]; in test [7]; in the test with C33A) was “inactive” each time. Moreover, the Potency entry in the test on CAOV3, in the test with CASKI, with Es-2, with Hek293T, in the test on JEG-3 and with OV90 was “inactive” in each case. Further, the Potency result with PA-1, in the test on Tov-21-G and in the test with Tov112D was “inactive” throughout. The Potency in [4] is 16100 nM (active). Moreover, the molecule was called inactive (in [5]; in the test on HaCat). Besides, the max response in the test with NIH3T3 was -23.1%.

Regarding `O=C(N1CCCCC1Cc1ccccc1)n1cc(-c2ccc(-c3ccccc3)cc2)nn1` (stereo not given), the Potency entry in test [1], in [2], in test [3], in [4], in test [8] and in test [6] was “inactive” in each case. Besides, the Potency result (in [7]; in the test on C33A; in the test with CAOV3; with CASKI; in the test with Es-2; with Hek293T) was “inactive” throughout. Further, the Potency result in the test on JEG-3, with OV90, in the test with PA-1, with Tov-21-G and with Tov112D was “inactive” each time. The molecule was classed as inactive (in test [5]; in the test with HaCat; with NIH3T3).

For the molecule `O=C(C[C@@H]1NCCC[C@H]1O)Cn1cnc2ccccc2c1=O`, the Potency result in test [1], in test [2], in test [8], in test [6] and in test [7] was “inactive” in each case. Moreover, in test [5], the molecule was called inactive. Also, the Potency was 1300 nM (active) in the test on HaCat; 366 nM (active) in the test with NIH3T3; 631 nM (active) in the test on C33A; 1780 nM (active) with CASKI; 1410 nM (active) in the test with Es-2; 447 nM (active) in the test with Hek293T. The Potency is 11200 nM (active) with OV90, 282 nM (active) with PA-1, 794 nM (active) in the test on Tov-21-G and 631 nM (active) with Tov112D.

For `CC[C@@H]1C[C@H]2CC[C@H](O2)[C@H](C)C(=O)O[C@@H](C)C[C@@H]2CC[C@@H](O2)[C@@H](C)C(=O)O[C@H](C)C[C@H]2CC[C@H](O2)[C@H](C)C(=O)O[C@@H](C)C[C@@H]2CC[C@@H](O2)[C@@H](C)C(=O)O1`, the Potency entry in test [1], in [2], in test [3], in test [4], in [6] and in test [7] was “inactive” each time. Besides, the Potency result in the test on JEG-3 was “inactive”. Moreover, the outcome in test [5] was “inactive [at 25.7 µM]”. Also, the Potency in the test with HaCat was 485 nM (active); with NIH3T3, 86.2 nM (active); in the test with CAOV3, 562 nM (active); in the test on CASKI, 501 nM (active); in the test on Es-2, 708 nM (active); in the test on Hek293T, 282 nM (active). In addition, the Potency with OV90 was 447 nM (active); in the test with PA-1, 398 nM (active).

For `C=C(C)[C@@]12O[C@@H]1[C@@]1(C)C(=C[C@H]2O)CC[C@@H](O)[C@@H]1C`, the Potency entry in test [1], in [2], in test [3], in [4], in test [6] and in test [7] was “inactive” in each case. Besides, the Potency result in the test on C33A, with CAOV3, in the test on CASKI, in the test with Es-2, in the test with Hek293T and with JEG-3 was “inactive” throughout. For the same molecule, the Potency result in the test with OV90, in the test with PA-1, in the test on Tov-21-G and in the test with Tov112D was “inactive” throughout. Moreover, the outcome in [5] was inactive. Further, the max response in the test on HaCat was -1.07%; with NIH3T3 it was 2.77%.

In the case of `CCC1CN2CCC3(C(=O)Nc4cccc(O)c43)C2CC1/C(=C/OC)C(=O)OC` (stereo not given), the Potency result in test [1], in test [2], in test [3], in test [4], in test [8] and in test [6] was “inactive” each time. Also, the Potency result (in [7]; in the test with C33A; with CAOV3; with CASKI; in the test with Es-2; with Hek293T) was “inactive” each time. Further, the Potency result in the test with JEG-3, in the test on OV90, with PA-1, in the test on Tov-21-G and in the test with Tov112D was “inactive” in each case. In addition, the outcome (in test [5]; in the test with HaCat) was inactive. Further, the max response in the test on NIH3T3 was 4.67%.
